We go through five sequences from paper PMC7862700, “An all-to-all approach to the identification of sequence-specific readers for epigenetic DNA modifications on cytosine”.

Assay in all cases: DAPPL (digital affinity profiling via proximity ligation, sequencing); 10 mM Tris-HCl pH 7.5, 50 mM NaCl, 1 mM DTT, 4% glycerol, room temperature, 30 min; GST-TFs on glutathione beads, 16-mer random dsDNA library, 0.1% formaldehyde crosslink after washing; high values mean tight binding
What all share (details): protein: recombinant; tags: N-terminal GST; dsDNA, one strand shown

In one test the target is T1, ELK1 (Homo sapiens, UniProt P19419 1-428).
T1 sequence: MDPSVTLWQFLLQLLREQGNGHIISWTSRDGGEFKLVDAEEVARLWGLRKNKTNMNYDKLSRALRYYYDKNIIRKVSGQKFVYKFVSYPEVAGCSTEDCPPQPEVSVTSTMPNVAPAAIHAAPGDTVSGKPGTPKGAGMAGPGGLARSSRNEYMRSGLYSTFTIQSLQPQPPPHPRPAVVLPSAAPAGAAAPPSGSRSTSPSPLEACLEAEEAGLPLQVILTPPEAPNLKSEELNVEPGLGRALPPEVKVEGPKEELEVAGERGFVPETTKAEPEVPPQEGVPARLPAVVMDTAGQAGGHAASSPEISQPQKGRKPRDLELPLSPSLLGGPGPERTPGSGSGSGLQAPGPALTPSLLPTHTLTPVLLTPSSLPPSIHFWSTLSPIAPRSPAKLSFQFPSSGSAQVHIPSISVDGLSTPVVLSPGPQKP
The procedure, abridged:
(§1)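 Binding signal is defined as a hexamer's read frequency for one factor over its frequency for the tag-only sample. To obtain reads, GST-fused human transcription factors were expressed in yeast, captured on glutathione beads, barcoded with DNA and pooled with that sample. Pools met 200 nmole of a 16-mer random double-stranded DNA library in Tris/NaCl/DTT/glycerol buffer for 30 min at room temperature before washing, 0.1% formaldehyde crosslinking, proximity ligation (BsaI/T4 ligase, 1 h, 37 °C), PCR and Illumina NextSeq500 sequencing.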

A further test concerns the target SPI1 (Homo sapiens, UniProt P17947 1-270). An outline of the steps: as §1
Another test concerns the target T2, ELK3 (Homo sapiens, UniProt P41970 1-407).
T2 sequence: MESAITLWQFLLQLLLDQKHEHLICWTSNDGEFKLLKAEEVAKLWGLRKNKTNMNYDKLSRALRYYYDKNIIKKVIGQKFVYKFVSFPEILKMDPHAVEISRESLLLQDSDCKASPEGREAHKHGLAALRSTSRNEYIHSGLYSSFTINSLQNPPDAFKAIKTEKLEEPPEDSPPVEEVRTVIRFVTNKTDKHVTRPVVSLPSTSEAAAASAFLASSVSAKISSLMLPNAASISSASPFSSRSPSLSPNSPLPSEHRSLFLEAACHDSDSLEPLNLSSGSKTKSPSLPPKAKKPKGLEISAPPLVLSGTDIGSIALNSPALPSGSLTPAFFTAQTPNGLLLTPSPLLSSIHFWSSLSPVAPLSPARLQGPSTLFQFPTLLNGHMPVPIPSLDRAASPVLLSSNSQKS
An outline of the steps:
as §1

The target in a further test is T3, SPIC (Homo sapiens, UniProt Q8N5J4 1-248).
T3 sequence: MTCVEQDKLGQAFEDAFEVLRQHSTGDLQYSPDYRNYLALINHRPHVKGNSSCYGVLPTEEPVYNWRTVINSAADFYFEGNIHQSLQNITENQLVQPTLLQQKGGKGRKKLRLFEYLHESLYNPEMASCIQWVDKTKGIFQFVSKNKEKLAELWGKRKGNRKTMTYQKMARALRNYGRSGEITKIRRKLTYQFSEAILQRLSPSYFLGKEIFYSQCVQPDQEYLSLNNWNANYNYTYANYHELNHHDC
An outline of the steps: as §1

The next test deals with ELF4 (Homo sapiens, UniProt Q99607 1-663). An outline of the steps:
as §1

The next test concerns the target T4, ELF3 (Homo sapiens, UniProt P78545 1-371).
T4 sequence: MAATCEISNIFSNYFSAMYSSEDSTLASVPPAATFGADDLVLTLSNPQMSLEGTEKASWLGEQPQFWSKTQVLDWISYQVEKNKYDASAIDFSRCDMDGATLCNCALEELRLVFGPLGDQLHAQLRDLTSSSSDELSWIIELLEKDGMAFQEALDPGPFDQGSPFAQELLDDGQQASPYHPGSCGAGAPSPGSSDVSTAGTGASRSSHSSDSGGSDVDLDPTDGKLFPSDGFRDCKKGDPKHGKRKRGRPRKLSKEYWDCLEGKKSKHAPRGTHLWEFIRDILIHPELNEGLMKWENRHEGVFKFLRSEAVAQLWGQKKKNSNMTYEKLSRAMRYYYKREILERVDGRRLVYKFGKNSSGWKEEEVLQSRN
The procedure, abridged:
as §1

A further test addresses T5, ERG (Homo sapiens, UniProt P11308 1-479).
T5 sequence: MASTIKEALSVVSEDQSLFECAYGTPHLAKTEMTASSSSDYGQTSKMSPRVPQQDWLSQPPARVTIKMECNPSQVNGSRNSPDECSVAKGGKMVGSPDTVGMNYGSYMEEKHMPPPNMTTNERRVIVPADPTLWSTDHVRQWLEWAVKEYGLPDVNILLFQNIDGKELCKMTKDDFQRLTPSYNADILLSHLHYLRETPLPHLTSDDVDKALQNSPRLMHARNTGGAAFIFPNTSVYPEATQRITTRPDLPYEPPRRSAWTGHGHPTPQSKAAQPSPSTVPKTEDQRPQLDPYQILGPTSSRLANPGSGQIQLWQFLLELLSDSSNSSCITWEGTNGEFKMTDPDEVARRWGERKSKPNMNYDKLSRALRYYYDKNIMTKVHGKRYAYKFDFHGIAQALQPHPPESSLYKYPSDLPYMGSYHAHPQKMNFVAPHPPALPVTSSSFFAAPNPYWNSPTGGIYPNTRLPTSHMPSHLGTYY
An outline of the steps:
as §1

The target in a further test is ELF1 (Homo sapiens, UniProt P32519 1-619). The procedure, abridged:
as §1

The target of the next test is SPIB (Homo sapiens, UniProt Q01892 1-262). An outline of the steps: as §1
For another test, the target named is T6, ELK4 (Homo sapiens, UniProt P28324-2 1-405).
T6 sequence: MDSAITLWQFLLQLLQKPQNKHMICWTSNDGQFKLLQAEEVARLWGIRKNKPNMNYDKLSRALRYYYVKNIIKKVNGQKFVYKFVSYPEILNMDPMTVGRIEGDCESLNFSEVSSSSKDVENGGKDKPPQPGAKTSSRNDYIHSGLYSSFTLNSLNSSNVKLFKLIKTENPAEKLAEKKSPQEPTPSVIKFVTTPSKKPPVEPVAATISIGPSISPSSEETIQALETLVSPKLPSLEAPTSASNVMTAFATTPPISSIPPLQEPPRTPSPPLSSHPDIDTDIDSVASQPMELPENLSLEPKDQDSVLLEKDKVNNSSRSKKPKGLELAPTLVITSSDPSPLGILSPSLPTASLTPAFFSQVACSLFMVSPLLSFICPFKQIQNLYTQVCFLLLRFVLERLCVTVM
The procedure, abridged:
as §1

A further test has as its target T7, ETV2 (Homo sapiens, UniProt O00321 1-342).
T7 sequence: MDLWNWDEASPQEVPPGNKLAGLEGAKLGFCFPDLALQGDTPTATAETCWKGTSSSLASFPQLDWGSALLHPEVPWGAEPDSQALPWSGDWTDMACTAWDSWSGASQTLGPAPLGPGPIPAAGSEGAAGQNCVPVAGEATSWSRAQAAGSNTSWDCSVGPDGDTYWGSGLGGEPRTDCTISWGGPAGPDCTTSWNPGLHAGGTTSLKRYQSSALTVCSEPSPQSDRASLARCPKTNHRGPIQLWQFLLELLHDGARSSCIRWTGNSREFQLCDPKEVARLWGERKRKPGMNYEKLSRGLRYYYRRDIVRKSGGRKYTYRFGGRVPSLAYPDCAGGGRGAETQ
An outline of the steps:
as §1

A further test concerns the target T8, ETV3L (Homo sapiens, UniProt Q6ZN32 1-361).
T8 sequence: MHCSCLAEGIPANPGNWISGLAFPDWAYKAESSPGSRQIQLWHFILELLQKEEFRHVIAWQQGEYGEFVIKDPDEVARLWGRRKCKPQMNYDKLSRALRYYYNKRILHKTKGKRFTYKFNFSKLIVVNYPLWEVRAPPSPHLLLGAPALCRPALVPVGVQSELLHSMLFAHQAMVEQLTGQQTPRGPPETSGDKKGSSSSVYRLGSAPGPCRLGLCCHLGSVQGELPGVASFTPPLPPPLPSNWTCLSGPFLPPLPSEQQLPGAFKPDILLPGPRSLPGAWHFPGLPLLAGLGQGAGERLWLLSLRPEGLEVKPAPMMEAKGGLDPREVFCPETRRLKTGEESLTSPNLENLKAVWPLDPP
The procedure, abridged: as §1

The target of a further test is T9, ETV3 (Homo sapiens, UniProt P41162-2 1-143).
T9 sequence: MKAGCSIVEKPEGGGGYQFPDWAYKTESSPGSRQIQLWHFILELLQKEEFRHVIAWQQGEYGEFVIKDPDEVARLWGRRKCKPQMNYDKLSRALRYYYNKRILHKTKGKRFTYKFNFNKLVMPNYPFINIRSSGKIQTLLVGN
An outline of the steps: as §1

The target of the next test is T10, GABPA (Homo sapiens, UniProt Q06546 1-454).
T10 sequence: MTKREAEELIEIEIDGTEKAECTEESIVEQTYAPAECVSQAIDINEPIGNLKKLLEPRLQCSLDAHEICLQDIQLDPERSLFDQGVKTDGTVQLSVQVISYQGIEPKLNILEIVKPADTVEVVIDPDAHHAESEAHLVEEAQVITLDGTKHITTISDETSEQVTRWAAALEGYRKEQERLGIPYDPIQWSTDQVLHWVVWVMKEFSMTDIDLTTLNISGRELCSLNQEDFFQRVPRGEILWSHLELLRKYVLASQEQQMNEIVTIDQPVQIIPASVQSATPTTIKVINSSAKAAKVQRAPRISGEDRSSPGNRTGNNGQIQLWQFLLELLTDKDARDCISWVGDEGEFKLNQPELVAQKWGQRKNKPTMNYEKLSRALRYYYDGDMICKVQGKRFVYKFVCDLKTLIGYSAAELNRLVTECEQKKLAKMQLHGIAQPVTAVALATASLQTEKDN
The procedure, abridged:
as §1

The target of the next test is T11, FEV (Homo sapiens, UniProt Q99581 1-238).
T11 sequence: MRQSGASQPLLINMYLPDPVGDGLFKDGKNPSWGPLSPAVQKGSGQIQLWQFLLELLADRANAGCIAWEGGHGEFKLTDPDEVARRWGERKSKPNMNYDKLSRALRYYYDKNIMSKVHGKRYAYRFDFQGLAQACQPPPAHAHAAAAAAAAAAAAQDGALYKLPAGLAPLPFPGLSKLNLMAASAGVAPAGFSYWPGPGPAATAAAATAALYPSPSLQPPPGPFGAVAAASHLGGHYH
An outline of the steps:
as §1

The next test concerns the target ETV6 (Homo sapiens, UniProt P41212 1-452). The procedure, abridged: as §1

ELF4, sequence (Q99607 whole entry): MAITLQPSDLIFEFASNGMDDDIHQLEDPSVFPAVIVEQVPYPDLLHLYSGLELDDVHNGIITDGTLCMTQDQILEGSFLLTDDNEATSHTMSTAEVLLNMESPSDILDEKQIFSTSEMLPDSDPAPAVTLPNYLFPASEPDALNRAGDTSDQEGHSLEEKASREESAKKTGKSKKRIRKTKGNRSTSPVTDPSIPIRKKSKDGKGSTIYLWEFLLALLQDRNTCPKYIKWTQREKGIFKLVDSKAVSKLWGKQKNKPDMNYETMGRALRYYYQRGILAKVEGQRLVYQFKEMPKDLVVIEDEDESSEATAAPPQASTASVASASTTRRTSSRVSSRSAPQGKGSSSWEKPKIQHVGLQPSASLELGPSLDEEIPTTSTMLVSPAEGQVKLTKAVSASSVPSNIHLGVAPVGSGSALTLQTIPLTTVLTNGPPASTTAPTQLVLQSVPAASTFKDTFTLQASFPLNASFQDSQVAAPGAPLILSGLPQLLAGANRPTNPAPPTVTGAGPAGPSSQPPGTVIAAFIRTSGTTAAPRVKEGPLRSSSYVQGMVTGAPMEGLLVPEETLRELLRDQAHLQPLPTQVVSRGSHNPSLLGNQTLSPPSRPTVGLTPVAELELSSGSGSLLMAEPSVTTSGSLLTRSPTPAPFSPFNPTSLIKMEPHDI
ELF1, sequence (P32519 whole entry): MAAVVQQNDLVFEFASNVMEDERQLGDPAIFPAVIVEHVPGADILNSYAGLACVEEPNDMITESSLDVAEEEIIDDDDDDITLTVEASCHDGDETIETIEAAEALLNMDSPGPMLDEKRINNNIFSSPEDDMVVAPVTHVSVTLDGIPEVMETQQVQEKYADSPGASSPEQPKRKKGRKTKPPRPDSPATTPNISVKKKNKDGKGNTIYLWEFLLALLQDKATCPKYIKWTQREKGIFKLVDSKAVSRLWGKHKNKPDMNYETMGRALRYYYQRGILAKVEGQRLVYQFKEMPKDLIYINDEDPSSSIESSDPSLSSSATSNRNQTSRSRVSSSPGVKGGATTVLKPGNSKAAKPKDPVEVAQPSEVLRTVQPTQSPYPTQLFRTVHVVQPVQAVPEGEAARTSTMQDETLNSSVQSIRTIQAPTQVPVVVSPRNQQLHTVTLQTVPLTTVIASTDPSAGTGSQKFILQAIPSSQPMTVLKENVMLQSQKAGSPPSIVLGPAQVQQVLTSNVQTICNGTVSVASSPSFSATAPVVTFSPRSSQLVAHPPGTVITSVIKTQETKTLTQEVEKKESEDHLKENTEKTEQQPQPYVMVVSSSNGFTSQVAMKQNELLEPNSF
SPIB, sequence (Q01892 whole entry): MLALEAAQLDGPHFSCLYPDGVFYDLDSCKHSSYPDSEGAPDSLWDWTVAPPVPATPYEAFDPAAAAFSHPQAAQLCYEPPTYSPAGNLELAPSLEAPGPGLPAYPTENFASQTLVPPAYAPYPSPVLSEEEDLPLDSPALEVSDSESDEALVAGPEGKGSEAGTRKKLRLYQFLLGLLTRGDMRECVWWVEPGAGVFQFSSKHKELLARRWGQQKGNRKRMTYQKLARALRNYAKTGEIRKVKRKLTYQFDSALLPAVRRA
ETV6, sequence (P41212 whole entry): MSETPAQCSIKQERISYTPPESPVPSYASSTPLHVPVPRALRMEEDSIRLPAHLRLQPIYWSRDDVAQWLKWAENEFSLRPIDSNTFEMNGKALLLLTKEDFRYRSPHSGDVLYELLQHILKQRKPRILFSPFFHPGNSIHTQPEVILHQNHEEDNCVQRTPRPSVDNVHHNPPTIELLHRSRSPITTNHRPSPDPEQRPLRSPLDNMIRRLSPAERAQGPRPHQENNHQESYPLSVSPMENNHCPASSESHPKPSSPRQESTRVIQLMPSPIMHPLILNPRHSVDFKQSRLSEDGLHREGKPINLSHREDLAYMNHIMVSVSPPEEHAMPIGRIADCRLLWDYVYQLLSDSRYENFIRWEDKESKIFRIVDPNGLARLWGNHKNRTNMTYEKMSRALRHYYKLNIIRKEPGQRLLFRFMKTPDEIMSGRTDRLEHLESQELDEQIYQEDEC

ACATGA: the binding signal was 1.01 fold enrichment (6-mer frequency, TF over GST control) with ELK1; 1.01 fold enrichment (6-mer frequency, TF over GST control) with SPI1; 1.07 fold enrichment (6-mer frequency, TF over GST control) with ELK3; 1.02 fold enrichment (6-mer frequency, TF over GST control) in the test with SPIC; 1.04 fold enrichment (6-mer frequency, TF over GST control) with ELF4; 1.03 fold enrichment (6-mer frequency, TF over GST control) in the test with ELF3.
Consider GCCCTG, for which the binding signal with ELK1 was 1.12 fold enrichment (6-mer frequency, TF over GST control); with ERG, 1 fold enrichment (6-mer frequency, TF over GST control); with ELF1, 1.06 fold enrichment (6-mer frequency, TF over GST control); in the test with SPIB, 1.07 fold enrichment (6-mer frequency, TF over GST control); in the test with SPIC it was 1.11 fold enrichment (6-mer frequency, TF over GST control); with ELK4, 1.04 fold enrichment (6-mer frequency, TF over GST control). The binding signal is 1 fold enrichment (6-mer frequency, TF over GST control) with ETV2; 1.08 fold enrichment (6-mer frequency, TF over GST control) in the test with ETV3L; 1.04 fold enrichment (6-mer frequency, TF over GST control) with ETV3.
With GTTGGC, the binding signal with SPIC was 1.09 fold enrichment (6-mer frequency, TF over GST control).
On the same count and under the same terms, to CTGGGG belongs 1 fold enrichment (6-mer frequency, TF over GST control).
As to GCGCCG, the binding signal with GABPA was 1.03 fold enrichment (6-mer frequency, TF over GST control); in the test with ELK3, 1.02 fold enrichment (6-mer frequency, TF over GST control); with FEV it was 1.05 fold enrichment (6-mer frequency, TF over GST control); with SPIC it was 1.1 fold enrichment (6-mer frequency, TF over GST control); with ELF4 it was 1.03 fold enrichment (6-mer frequency, TF over GST control); with ELK4, 1.03 fold enrichment (6-mer frequency, TF over GST control). Moreover, the binding signal with ETV6 was 1.05 fold enrichment (6-mer frequency, TF over GST control).
